# The whole screen tested about 53,000 sequences, of which about 3,700 (7%) were called active.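 How the source made its calls: active means gene knockdowns whose robust z-score for IL-1 alpha signal is at least 2 or at most -2, so actives lie on both sides; inactive means the rest.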 This excerpt belongs to a sample that is enriched for actives.
# Experiment: Components of the Cytosolic LPS Sensing Pathway: Gene Identification via Genome-wide siRNA Screen;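 further: robust z of the log signal after scaling to non-targeting control siRNA wells of the plate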
# Conditions: RAW264.7 macrophages, IL-1a HTRF, actives lie on both sides, screened at 100 nM (by protocol), cells primed 5 h with Pam3CSK4 first
# Procedure, shortened: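 Supernatant IL-1a by HTRF from RAW264.7 cells primed with Pam3CSK4 (5 hours) and transfected with LipidA (24 hour) after 48h siRNA knockdown at 100 nM; cell viability checked with CellTiter-Glo.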
row,Sequence,z-score
1,GCUGUUGUAACCAUAACAGTT against Ntsr1,0.439 (inactive)
2,GGAAGAUACAAGUCUUUUUTT against Akap12,1.85 (inactive)
3,CCGCUGUUUUCAACUGUGCTT against Asb10,-0.773 (inactive)
4,CCAAAUUGCUUACAUGAUATT against Greb1,1.44 (inactive)
5,GGAACUUUUGGCCAGCAAGTT against Opa1,1.59 (inactive)
6,CCUAAGCUUAUCUCAUAUUTT against 4930449I24Rik,-0.572 (inactive)
7,GGCACACUUAAGUAAAAGUTT against Kras,-0.542 (inactive)
8,CCAAGCAUUAUGAGAUGCUTT against Sec23b,0.749 (inactive)
9,GCCGUGGAUCGAAUAAUUCTT against Coq7,-1.03 (inactive)
10,CCUGAACCACUUGUUAAAUTT against Rnf10,0.124 (inactive)
11,GGACAUAGAGAACAUCAUCTT against Cabp7,4.02 (active)
12,GCAGUCCAAAAAAUUCGGUTT against Stox2,-2.15 (active)
13,GGAUCUUGAGUUGGAGUCCTT against Nupr1l,-0.319 (inactive)
14,GGCUCUUUCAACGUAAAUUTT against Fan1,-2.72 (active)
15,GAAUCCGAGAUACGAGCCUTT against H2-D4,0.0829 (inactive)
16,GGCAUUGAAUUAAAGAUACTT against Myct1,-1.06 (inactive)
17,GGAGAUUGUUAUGCAAAAATT against Dnah5,0.178 (inactive)
18,GCAGCUGUCAUGUAUACAGTT against Olfr59,-0.867 (inactive)
19,GGAUUAAAGCAGAAUAUGATT against Paics,-0.561 (inactive)
20,GGAGUGAUGUCCAUACUGGTT against Leap2,-2.57 (active)
21,CCGCCAGACCUUCAUUACCTT against Chia1,-0.515 (inactive)
22,GGCUUUAAUCCUAACCCUATT against Zfp3,-0.658 (inactive)
23,GGUGGAGAACCAUAUCACATT against Abcg4,0.105 (inactive)
24,GAUUUUUCAAAUCUUUGGCTT against Plac8,-1.52 (inactive)
25,UUCUGUGAUCAUGUCUUCUTT against Tuba1b,-1.6 (inactive)
26,GGUCGUUUCUAUGAUUGGCTT against Olfr589,0.568 (inactive)
27,CCUCUUCUGCGCGGAUUUGTT against Ffar4,0.708 (inactive)
28,GGUUCAACUCUCUUUUUGATT against Atp8b5,0.347 (inactive)
29,GGGUUCCUCAGAGACUGAGTT against Esrra,1.57 (inactive)
30,GGCAAUUUCUAAACAGGGATT against Atp6v1f,-2.01 (active)
